Assay results published in PubChem BioAssay (EPA / NIEHS).
Inconclusive results are not listed. Active and inactive are the calls of the source. The calls were made as follows: active = hit-call score of the fitted dose curve at least 0.9, where 1 is the maximum; inconclusive = response in the unintended direction; inactive = score below 0.9.

Target: rat Peripheral-type Benzodiazepine Receptor (PBR), Tspo (gene 24230) (UniProt P16257)
Assay: NVS_MP_rPBR: NovaScreen (NVS) Membrane Protein Assay for rat Peripheral-type Benzodiazepine Receptor (PBR) (AID 2283335)
Outline: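 Radioligand displacement, rat kidney membrane prep, 1 h exposure, filter-based scintillation read; DMSO baseline, loss-of-signal scored. Primary screen at 25 uM in duplicate, actives followed up in concentration series.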

Chain of rat Peripheral-type Benzodiazepine Receptor (PBR), Tspo (gene 24230) (P16257 whole entry, looked up): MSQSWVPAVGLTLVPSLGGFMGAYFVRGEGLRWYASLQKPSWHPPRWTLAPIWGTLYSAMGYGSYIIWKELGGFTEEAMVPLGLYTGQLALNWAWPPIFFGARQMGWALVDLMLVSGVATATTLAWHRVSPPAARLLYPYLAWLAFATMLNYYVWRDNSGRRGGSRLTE

Row | Compound | AC50
1 | Clc1ccc(COC(Cn2ccnc2)c2ccc(Cl)cc2Cl)cc1 (stereo not drawn) | 1.63 µM (active)
2 | COP(=O)(OC)O/C(=C\Cl)c1cc(Cl)c(Cl)cc1Cl | 0.38 µM (active)
3 | C[C@H]1CCCC(=O)CCC/C=C/c2cc(O)cc(O)c2C(=O)O1 | 0.346 µM (active)
4 | CCOC(=O)/C=C(C)/C=C/C[C@@H](C)CCCC(C)C | 17.6 µM (active)
5 | O=C(Cc1ccccc1)c1ccccc1 | 9.94 µM (active)

Tested on: not listed separately
Assay: NVS_IC_rCaBTZCHL: NovaScreen (NVS) Ion Channel Assay for Calcium Channel, Type L, Benzothiazepine Site (CaBTZCHL) (AID 2283337)
Outline: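 Radioligand binding to the benzothiazepine site of L-type Ca channels in rat cortical membranes (cell-free), 1.5 h after dosing; filter-based scintillation counting. Loss of signal relative to DMSO baseline; primary single-concentration screen at 25 uM, actives then run in concentration series.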

Row | Compound | AC50 | outcome
6 | COP(=S)(OC)Oc1ccc(Sc2ccc(OP(=S)(OC)OC)cc2)cc1 | 25 µM (active) | –
7 | CCC(=O)C(CC(C)N(C)C)(c1ccccc1)c1ccccc1 (stereo not drawn) | 1.16 µM (active) | –
8 | O=Cc1cccc(Oc2ccccc2)c1 | – | inactive
